SSB-PriA inh = K. pneumoniae PriA-SSBct interaction inhibition; AID 1272365; inhibition, % at 33 µM; 0.6% of 430,000 active; AlphaScreen SSBct-PriA binding, biotinylated peptide; in the data active = inhibition mostly above about 37%, no sharp cut-off; inactive = mostly below about 20%;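 also: plate controls were negative control peptide for no effect and reference peptide for full effect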
BoNT-F LC inh = blocks Botulinum neurotoxin F light chain protease; Multiplex microsphere protease cleavage assay, flow cytometry; inhibition, % at 10 µM; 0.22% of 360,000 active; in the data active = inhibition above about 35%, passing the limit was not always enough; inconclusive = no clear call, values can overlap the other calls; also: plate controls were buffer without enzyme for full effect and enzyme alone for no effect
Autofluor counter = compound fluorescence in toxin protease inhibitor counterscreen; AID 624483; compound autofluorescence counterscreen, microsphere flow cytometry; stronger effect = higher value; fluorescence intensity (no concentration beside the values); 3.1% of 360,000 active; in the data active = fluorescence intensity above about 16000; inconclusive = no clear call, values can overlap the other calls
Anthrax LF prot = blocks Bacillus anthracis lethal factor protease | P15917 | multiplex microsphere protease cleavage assay, LF | 0.12% of 360,000 active | inhibition, % at 10 µM; also: plate controls were buffer without enzyme for full effect and enzyme alone for no effect
Target sequence (P15917 whole entry, looked up): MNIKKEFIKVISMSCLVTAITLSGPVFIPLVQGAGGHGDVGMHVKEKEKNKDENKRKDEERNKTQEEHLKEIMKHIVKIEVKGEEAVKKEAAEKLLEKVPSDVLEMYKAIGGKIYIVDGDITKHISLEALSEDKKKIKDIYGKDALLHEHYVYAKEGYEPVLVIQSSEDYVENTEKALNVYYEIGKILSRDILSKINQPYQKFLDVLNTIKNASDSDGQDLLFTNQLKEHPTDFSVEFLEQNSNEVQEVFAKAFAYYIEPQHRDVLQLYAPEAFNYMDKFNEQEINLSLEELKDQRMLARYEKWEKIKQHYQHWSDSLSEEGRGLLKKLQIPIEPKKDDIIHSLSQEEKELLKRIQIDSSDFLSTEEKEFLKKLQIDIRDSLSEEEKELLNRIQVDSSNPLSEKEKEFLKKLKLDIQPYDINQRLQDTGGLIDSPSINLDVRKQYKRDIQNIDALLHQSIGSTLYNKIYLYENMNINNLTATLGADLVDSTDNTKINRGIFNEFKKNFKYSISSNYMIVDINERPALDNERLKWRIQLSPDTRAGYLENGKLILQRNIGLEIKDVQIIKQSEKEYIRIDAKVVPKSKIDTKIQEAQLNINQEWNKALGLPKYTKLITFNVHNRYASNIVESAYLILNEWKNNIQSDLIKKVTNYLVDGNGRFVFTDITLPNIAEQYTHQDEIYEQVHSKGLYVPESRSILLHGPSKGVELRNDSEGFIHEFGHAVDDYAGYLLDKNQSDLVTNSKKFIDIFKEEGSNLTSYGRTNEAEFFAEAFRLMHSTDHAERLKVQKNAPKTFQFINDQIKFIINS
BoNT-A LC inh2 = blocks Botulinum neurotoxin A light chain protease | multiplex microsphere protease substrate cleavage, flow cytometry | inhibition, % at 10 µM | 0.17% of 360,000 active | AID 588499; also: plate controls were buffer without enzyme for full effect and enzyme alone for no effect
* marks the source's active call; other numbers are inactive results; ? = inconclusive; · = not tested or not shown. An excerpt weighted towards active compounds, which were near 3.1% of everything screened. Rule as the data show it, unless noted: active = inhibition above about 30%; inconclusive = no clear call, values can overlap the other calls; inactive = below that.

SMILES | SSB-PriA inh | BoNT-F LC inh | Autofluor counter | Anthrax LF prot | BoNT-A LC inh2
COc1ccc(N2CCN(CC(=O)N3CCC(C)CC3)CC2)cc1 | -11 | -4 | 17583* | -1 | -3
CC(=O)NS(=O)(=O)c1ccc(NC(=O)c2ccccc2F)cc1 | -11 | -2 | 23846* | -3 | -1
CCOc1ccc(CNC(=O)CCn2c(=O)oc3ccccc32)cc1 | -11 | -2 | 16172* | -5 | 1
O=S(=O)(c1ccc(F)cc1)N1CCN(c2ccccn2)CC1 | -17 | -6 | 4180 | 4 | -2
CCCN1CCCc2cc(CCNC(=O)c3ccccc3C)ccc21 | 59* | · | · | · | ·
CCCN1CCCc2cc(CCNS(=O)(=O)CCc3ccc(OC)cc3)ccc21 | 60* | · | · | · | ·
Cc1cnnn1-c1ccc(C(=O)N2CCCc3ccccc32)cc1 | 3 | · | · | · | ·
Fc1ccccc1Nc1ncnc2c1nnn2Cc1ccccc1 | -6 | 4 | 3623 | 1 | -2
COc1ccc(Oc2cn[nH]c2-c2ccc(O)cc2O)cc1 | 3 | 2 | 2561 | 1 | 1
Cn1cccc1CN(C(=O)C[C@@H](CC(=O)O)c1cccs1)C1CC1 | 1 | · | · | · | ·
COc1ccc(CCNC(=O)c2nonc2N)cc1 | -19 | 9 | 6706 | -6 | 0
Nn1c(SCc2cccc3ccccc23)nnc1-c1ccco1 | 15 | 2 | 22596* | -2 | 0
O=C(O)c1ccc2nc(C(F)(F)F)[nH]c2c1 | -14 | -5 | 21497* | 0 | ?
Cc1noc(C)c1C(=O)OCC(=O)c1cc(C)n(Cc2ccccc2Cl)c1C | 1 | -4 | 22970* | -17 | -2
COc1ccc(OC)c(S(=O)(=O)NCc2ccccc2)c1 | -26 | -6 | 16582* | -3 | -1
N#Cc1nc(-c2ccco2)oc1N1CCCC1 | 0 | -3 | 3225 | -3 | 1
CCOC(=O)C1C(=O)NC(N2CCN(Cc3ccccc3)CC2)=NC1c1ccccc1 (stereo unspecified) | -4 | -8 | 11601 | -5 | -1
O=C(/C=C/c1c(Cl)cccc1Cl)Nc1ccncc1 | -19 | 0 | 20186* | 0 | 0
ONC(=Nc1ccc(Cl)cc1)c1ccccc1 | -17 | 1 | 22689* | -2 | 1
CC(C)(C)CC(C)(C)Nc1c(-c2ccc(O)cc2)nc2cnccn12 | -3 | -1 | 16574* | -2 | -2
COC(=O)[C@H](CCSC)NC(=O)NCc1ccccc1F | -8 | -2 | 22106* | 1 | 1
O=C1Nc2c(c(=O)[nH]c(=O)n2Cc2ccccc2)C1(NS(=O)(=O)c1ccccc1)C(F)(F)F (stereo unspecified) | 1 | -9 | 3741 | -7 | -1
CSc1nc2nccc(/C=C\c3ccccc3)n2n1 | -11 | 2 | 21761* | -1 | ?
CC(C)S(=O)(=O)c1cccc(C(=O)Nc2nnc(Cc3cccs3)o2)c1 | 41* | · | · | · | ·
COc1ccc(CCC(=O)NCCSc2ncc(-c3ccc(OC)cc3)[nH]2)cc1 | 38* | · | · | · | ·
SMILES | SSB-PriA inh | BoNT-F LC inh | Autofluor counter | Anthrax LF prot | BoNT-A LC inh2
CC(=NNC(=S)N1CC2CCC(CC2)C1)c1ccccn1 | · | 60* | 2877 | 52* | 29
COc1ccc(C(=O)CC2OC(=O)c3ccccc32)cc1OC (stereo unspecified) | -13 | 0 | 21822* | -2 | ?
O=C(NCCC(O)c1ccco1)C(=O)Nc1cccnc1 (stereo unspecified) | -5 | · | · | · | ·
Cn1cccc1C(O)CNC(=O)c1cnc2ccccc2n1 (stereo unspecified) | -20 | · | · | · | ·
Cc1cccc(OCCC(=O)NCC(c2ccccc2)N(C)C)c1 (stereo unspecified) | -16 | 1 | 25146* | -1 | -2
Clc1ccc(OCCCc2nc(-c3cccnc3)no2)c(Cl)c1 | -18 | 4 | 21481* | -1 | 6
C[C@H](NC(=O)Cc1csc(Nc2ccc(S(C)(=O)=O)cc2)n1)c1ccccc1 | 2 | · | · | · | ·
COC(=O)CN(C#N)c1nc(N(C)C)nc(N(C)C)n1 | -1 | 3 | 4153 | -2 | 0
Cc1ccccc1COc1cn(CC(=O)Nc2ccccc2C(F)(F)F)c(CO)cc1=O | -3 | · | · | · | ·
COc1ccc(OC)c(Nc2nc(CC(=O)Nc3ccc(C)cc3)cs2)c1 | 31* | · | · | · | ·
Cc1ccc(-n2c(C)cc(C=NNC(N)=S)c2C)cc1 | 23 | · | · | · | ·
O=C(Nc1ccccc1)c1n[nH]c(Cn2cncn2)n1 | 2 | -1 | 23808* | -5 | -2
COc1ccc(F)cc1S(=O)(=O)NCC1CCN(c2cnccn2)CC1 | -12 | · | · | · | ·
O=C1CCCC2=C1C(c1ccc(Cl)cc1)n1c(s/c(=C\c3ccc4ccncc4c3)c1=O)=N2 (stereo unspecified) | 1 | 17 | 3020 | 22 | 37*
COc1ccc(-c2cncc3nccn23)cc1OC | · | -3 | 4079 | -8 | -1
CCN(CC)c1ccc(/C=N/N2CCN(Cc3cccc4ccccc34)CC2)c(O)c1 | · | -8 | 23476* | -8 | -4
O=C1N/C(=C/c2ccc(N3CCOCC3)cc2)C(=O)N1Cc1ccc(F)cc1 | -1 | -7 | 18011* | -5 | -3
CCOC(=O)c1c(NC(=O)CSc2nnc(Cc3ccccc3)o2)sc(C(C)=O)c1C | -3 | -11 | 18103* | -3 | ?
Cc1cc(NC(=O)CSc2ccc(-c3ccco3)nn2)no1 | -14 | · | · | · | ·
CS(=O)(=O)N1CCC[C@H](C(=O)Nc2nc3c(s2)CCCC3)C1 | 1 | · | · | · | ·
COCCN1CCC(NC(=O)c2ccc(C(C)(C)C)cc2)CC1 | -5 | · | · | · | ·
CC1(C)CC(=O)c2cc(C(=O)O)c(=O)n(-c3ccccc3)c2C1 | -2 | 10 | 8750 | 2 | 0
O=C(Nc1cccc(Cl)c1)OCc1cn(-c2ccc(Cl)cc2)nn1 | -17 | -7 | 16617* | -3 | -2
Cc1ccnc2c(=O)cc[nH]c12 | 104* | · | · | · | ·
O=C(Nc1ccc(-c2cn3c(n2)SCC3)cc1)c1cc(-c2cccs2)[nH]n1 | 9 | · | · | · | ·
SMILES | SSB-PriA inh | BoNT-F LC inh | Autofluor counter | Anthrax LF prot | BoNT-A LC inh2
Cc1cccc(-c2nc(CN(c3ccccc3)S(=O)(=O)c3ccccc3)c(C)o2)c1 | -20 | · | · | · | ·
CC(=O)c1ccc(NC(=O)CSC(C)C)cc1 | -17 | 2 | 22011* | 0 | 0
CCOCc1nnc(NC(=O)CSCc2ccccc2)s1 | -4 | 4 | 20554* | -2 | ?
COc1cc(OC)c(NCCC(=O)c2cccs2)cc1Cl | 90 | · | · | · | ·
Cc1ccc2[nH]cc(CCNC(=O)CN3C(=O)c4ccccc4C3=O)c2c1 | -1 | -1 | 2612 | 0 | 0
Cc1nc(N2CCN(c3ccccc3)CC2)nc2c1C(=O)CC(C)C2 (stereo unspecified) | 8 | 1 | 21996* | -2 | 1
c1ccc(Cn2nnc3c(N4CCc5ccccc5C4)ncnc32)cc1 | -4 | 8 | 20729* | 1 | 4
CC(=NNC(=S)N1CCN(c2ccccn2)CC1)c1ccccn1 | 1 | -43 | 3019 | -13 | 2
O=S(=O)(NCC(c1ccccc1)N1CCNCC1)c1ccc(Cl)cc1 (stereo unspecified) | 3 | -7 | 21805* | -2 | -2
COc1nn(C)cc1C(=O)N1CCOCC1CN(C)C (stereo unspecified) | -14 | · | · | · | ·
CCOc1cc(C)c(C)cc1S(=O)(=O)NCc1ccccn1 | 5 | · | · | · | ·
